# Assay results published in ChEMBL document CHEMBL1201862, “PubChem BioAssay data set” (2004).
# The whole screen tested about 400,000 compounds, of which about 2,100 (0.53%) were called active. Roughly 14% stayed inconclusive and do not appear here. How the calls were made is not given here. The sample as a whole holds a higher share of actives than the screen did.
# Target: Ataxin-2 (Homo sapiens) (UniProt Q99700)
# Experiment: qHTS for Inhibitors of ATXN expression.
# Assay type: functional
# Sequence of Ataxin-2 (Homo sapiens) (Q99700 whole entry): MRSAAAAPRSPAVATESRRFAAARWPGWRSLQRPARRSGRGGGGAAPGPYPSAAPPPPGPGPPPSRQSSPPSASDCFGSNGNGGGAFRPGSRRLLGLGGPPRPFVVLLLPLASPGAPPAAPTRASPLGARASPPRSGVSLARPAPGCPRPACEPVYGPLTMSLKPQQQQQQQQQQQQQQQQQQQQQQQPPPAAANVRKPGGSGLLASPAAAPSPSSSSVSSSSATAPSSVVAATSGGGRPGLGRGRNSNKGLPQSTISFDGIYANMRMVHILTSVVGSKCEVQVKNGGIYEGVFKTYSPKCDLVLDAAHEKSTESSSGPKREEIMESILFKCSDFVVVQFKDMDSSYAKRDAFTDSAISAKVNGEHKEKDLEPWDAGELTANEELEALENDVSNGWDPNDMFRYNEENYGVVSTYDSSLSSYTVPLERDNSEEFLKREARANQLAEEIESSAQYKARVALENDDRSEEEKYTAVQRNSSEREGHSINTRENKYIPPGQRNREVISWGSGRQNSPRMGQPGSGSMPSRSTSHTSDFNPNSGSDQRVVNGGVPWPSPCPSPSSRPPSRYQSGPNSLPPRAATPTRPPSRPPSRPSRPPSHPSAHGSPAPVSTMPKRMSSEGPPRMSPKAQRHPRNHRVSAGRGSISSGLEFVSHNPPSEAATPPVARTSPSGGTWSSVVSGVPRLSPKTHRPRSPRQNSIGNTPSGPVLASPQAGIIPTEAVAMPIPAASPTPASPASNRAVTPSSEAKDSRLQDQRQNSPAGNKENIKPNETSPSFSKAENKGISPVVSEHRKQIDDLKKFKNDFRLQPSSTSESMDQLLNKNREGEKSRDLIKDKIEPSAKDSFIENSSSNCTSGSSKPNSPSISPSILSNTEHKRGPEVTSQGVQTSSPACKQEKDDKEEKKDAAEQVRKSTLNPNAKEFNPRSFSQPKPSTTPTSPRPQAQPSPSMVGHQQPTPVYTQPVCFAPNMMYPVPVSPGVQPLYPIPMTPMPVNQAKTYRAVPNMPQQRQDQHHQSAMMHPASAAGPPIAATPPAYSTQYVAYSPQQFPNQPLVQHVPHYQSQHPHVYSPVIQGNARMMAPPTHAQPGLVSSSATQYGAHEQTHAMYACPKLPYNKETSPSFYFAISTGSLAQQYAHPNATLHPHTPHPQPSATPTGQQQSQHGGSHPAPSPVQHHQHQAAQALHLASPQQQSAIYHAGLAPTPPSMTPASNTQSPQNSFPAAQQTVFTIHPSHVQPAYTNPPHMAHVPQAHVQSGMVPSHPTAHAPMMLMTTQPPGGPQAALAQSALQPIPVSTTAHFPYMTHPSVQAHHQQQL
row,SMILES,Potency
1,COc1cc2ccccc2cc1C(=O)Nc1ccc(O)cc1,inactive
2,Nc1nc(O)c(CCCOc2ccc(NC(=O)CBr)cc2)c(-c2ccccc2)n1,25.1 µM (active)
3,COc1ccc(-c2cc(C(F)(F)F)n3nc(C(=O)NCCCN4CCOCC4)cc3n2)cc1,inactive
4,CCCCn1c(OC(=S)N(CC)CC)cc(C)nc1=S,35.5 µM (active)
5,CC(=O)c1ccc(/C=C/c2nc3ccccc3n2C)o1,inactive
6,Nc1c(C(=O)NCC2CCCO2)c2nc3ccccc3nc2n1-c1ccccc1 (stereo not drawn),inactive
7,O=C(CCl)NN1C(=O)NC(c2ccccc2)(c2ccccc2)C1=O,26.7 µM (active)
8,COCC(=O)Nc1nc2n(n1)C(c1ccc(Cl)cc1)CC(c1ccc(OC)cc1)N2 (stereo not drawn),inactive
9,O=C(/C=C/c1cccc([N+](=O)[O-])c1)n1cnc2ccccc21,20 µM (active)
10,O=C(/C(=C\c1ccccc1)c1nc2ccccc2[nH]1)c1ccc(Cl)cc1,15.8 µM (active)
11,CCOC(=O)c1c(NC(=O)CCl)sc(CN(C)C)c1-c1ccccc1,37.7 µM (active)
12,COc1ccc(OC)c(/C=C2\Oc3cc(OCC(=O)N4CC(O)C[C@H]4C(=O)O)ccc3C2=O)c1 (stereo partly drawn),inactive
13,COC(=O)c1cc(=O)n(CCc2ccccc2F)/c(=N/c2ccc(F)c(Cl)c2)s1,33.6 µM (active)
14,COc1ccc(C(=O)N[C@H](C(=O)NCCc2ccc3c(c2)OCCO3)C(C)C)cc1,inactive
15,Nc1c(C(=O)N2CCCC2)sc2nc(-c3ccccc3)ccc12,inactive
16,O=c1c2ccccc2oc2ccc(C#CC3(O)CCCCC3)cc12,28.2 µM (active)
17,Cc1nn(CC(=O)NCCCN2CCCCC2)c(=O)c2cccn12,inactive
18,O=C(c1ccc(F)cc1)C1CCN(S(=O)(=O)c2ccccc2)CC1,inactive
19,Cc1ccc(Cn2c(C(CO)Nc3nc(-c4ccc(F)cc4)cs3)nc3ccccc32)cc1 (stereo not drawn),25.1 µM (active)
20,CCCCN=c1nc(S)n(-c2ccccc2)c(C)c1C(C)=O,39.8 µM (active)
21,O[C@@H]1[C@@H]2c3cc4c(cc3CN3CCC(=C[C@@H]1O)[C@H]23)OCO4,6.31 µM (active)
22,O=C(Nc1ccc[n+](-c2nc3ccccc3nc2[N-]S(=O)(=O)c2ccccc2)c1)c1ccc(Cl)cc1,11.2 µM (active)

row,SMILES,Potency
1,Oc1ccc(Cl)cc1/C=N/c1ccc2c3c(cccc13)CC2,inactive
2,Cc1cccn2c(=O)c3cc(C(=O)NCC4CCCO4)c(=N)n(Cc4cccnc4)c3nc12 (stereo not drawn),inactive
3,Cc1cccc(/C=C(\C(=O)C(=O)O)c2ccc3ccccc3n2)c1,inactive
4,Cc1ccc(S(=O)(=O)NCCC(=O)Oc2ccc3ccc(=O)oc3c2)cc1,inactive
5,CCOC(=O)c1c(-c2ccccc2)oc2ccc(OCC(O)CNCCN(C)C)cc12 (stereo not drawn),inactive
6,O=C(O)c1ccc2nc(-c3cc4cc(Cl)ccc4oc3=O)[nH]c2c1,inactive
7,CCN(CC)c1ccc2cc(C#N)c(=O)oc2c1,inactive
8,COc1ccc(Cn2c(SCC#N)nc3ccc(N4CCOCC4)cc3c2=O)cc1,inactive
9,O=C1OC(c2ccccc2)(c2cc(Br)ccc2O)c2ccccc21 (stereo not drawn),35.5 µM (active)
10,CCOC(=O)c1c(NC(C)=O)sc2c1CCC(C=O)=C2Sc1ccccc1,39.8 µM (active)
11,OC[C@@H]1[C@@H](c2ccc(Cl)cc2)C(c2ccccc2)=NN1c1ccccc1,inactive
12,CCCCCCCCN1C(=O)[C@H](CC(=O)NCCC(C)C)C[C@@]2(C(=O)OCC)CCCC=C12,39.8 µM (active)
13,CCOCCCN=C(S)N1CCCN(c2nc3cc(C)cc(C)c3cc2C#N)CC1,inactive
14,COC(=O)[C@@]1(Cc2ccc(F)cc2)[C@H]2c3cc(C(=O)N(C)C)n(Cc4ccc(C)o4)c3C[C@H]2CN1C(=O)c1ccccc1,35.5 µM (active)
15,Cc1ccc(S(=O)(=O)NCCCCCC(=O)NCCc2ccccc2)cc1,inactive
16,O=c1c2ccccc2nc(/C=C/c2c[nH]c3ccccc23)n1CCO,inactive
17,CCN(CC)C(=O)c1cccc(-c2csc(C(C)(O)c3cccc(OC)c3)n2)c1 (stereo not drawn),35.5 µM (active)
18,CC(C)CN=C(S)N1CCN(c2nc3ccccc3s2)CC1,inactive
19,COC(=O)C1=CN(CCOC23CC4CC(CC(C4)C2)C3)C=C(C(=O)OC)C1c1ccsc1,inactive
20,CC(=O)Nc1ccc(S(=O)(=O)[N-]c2nc3ccccc3nc2-[n+]2ccc(NC(=O)c3ccccc3)cc2)cc1,inactive
21,COc1cc(C(=O)Nc2nc(-c3ccc(Cl)cc3)c(C)s2)ccc1OCC(=O)Nc1ccc(F)cc1,35.5 µM (active)
22,COC(=O)c1ccc(N2C(c3cc(OC)cc(OC)c3)=Cc3ccc(-c4ccc(C(N)=O)cc4)cc3C2CC(=O)C2CC2)cc1 (stereo not drawn),inactive

row,SMILES,Potency
1,c1ccc(CNc2ncnc3sc4c(c23)CCCC4)nc1,inactive
2,Cc1sc2nc(C(C)C)nc(SCC(=O)N3CCN(C(=O)c4ccco4)CC3)c2c1C,39.8 µM (active)
3,CC(C)=CCC/C(C)=C/CNC(=O)C[C@H]1C[C@H](C(=O)N(C(C)C)C(C)C)[C@@]2(C)c3[nH]c4cc(CCC(=O)N(C)C)ccc4c3CCN2C1=O,20 µM (active)
4,O=C(CCS(=O)(=O)c1ccccc1)N(CCCN1CCOCC1)c1nc2c(F)cccc2s1,31.6 µM (active)
5,COc1ccc(Cn2c(=O)[nH]c3cc(C(=O)NCCCN4CCCC4)ccc3c2=O)cc1,inactive
6,Cc1[nH]n(-c2nc(-c3ccc(Cl)cc3)cs2)c(=O)c1N=Nc1ccc(O)cc1,26.7 µM (active)
7,CC(C(=O)N1CCCCCC1)c1ccc([N+](=O)[O-])cc1 (stereo not drawn),inactive
8,COn1c(C)c(C)c2c3nonc3ccc21,inactive
9,N#C/C(=C\c1ccc(-c2ccccc2C(=O)O)o1)c1nc2ccccc2[nH]1,inactive
10,C/C(=N\NC(=O)c1cc2ccccc2cc1O)c1cccs1,inactive
11,CCOC(=O)C1CCN(S(=O)(=O)c2ccc3c4c(cccc24)C(=O)N3)CC1,inactive
12,Clc1ccc(-c2noc(/C=C/c3ccccc3)n2)cc1,inactive
13,CN(C)c1ccc(-c2ccc3c(=O)c4ccccc4n(C)c3c2)cn1,inactive
14,Oc1nc2ccccc2nc1-c1nnnn1Cc1ccccc1,inactive
15,COc1ccc(NS(=O)(=O)c2cc(NC(=O)c3cc(=O)c4ccccc4o3)ccc2OC)cc1,inactive
16,COc1cccc(-c2nc(CS(=O)(=O)CC(=O)Nc3cccc(C)c3C)c(C)o2)c1,7.08 µM (active)
17,COCCCn1c(C)nnc1SCc1ccc(C(C)(C)C)cc1,inactive
18,OC1(c2ccc(Cl)c(Cl)c2)C[n+]2ccccc2N1Cc1ccccc1 (stereo not drawn),28.2 µM (active)
19,CC(C)c1ccc(NC2=NC(=N)c3ccccc32)cc1,39.8 µM (active)
20,CCn1c(C)nc2cc(C(=O)N/N=C(\C)c3ccccc3O)ccc21,inactive
21,Cc1cc(C(=O)CCl)c(C)n1CCc1ccc(F)cc1,37.7 µM (active)
22,COc1ccc2[nH]c(C(=O)N(Cc3ccccn3)Cc3ccccn3)cc2c1,inactive

row,SMILES,Potency
1,COc1cccc2cc(C(=O)C3=C(O)C(=O)N(CCN4CCOCC4)C3c3ccc(Cl)cc3)oc12 (stereo not drawn),inactive
2,O=C(c1cccs1)N1CCC(c2nc(O)c3nnn(Cc4c(Cl)cccc4Cl)c3n2)CC1,inactive
3,COc1ccc(CC2(CO)CCN(Cc3ccc4c(c3)CCO4)CC2)cc1,inactive
4,Cc1c(CCOC(=O)C23CC4CC(CC(C4)C2)C3)sc[n+]1CC#N,31.6 µM (active)
5,CSc1ccc(NC(=O)NCCCN2CCC(Cc3ccccc3)CC2)cc1,39.8 µM (active)
6,Cc1ccc(C(C)C)c(OCC(=O)Nc2ccc3c(c2)nc(CCN2CCCCC2)n3C)c1,39.8 µM (active)
7,CN(Cc1nc(-c2cnccn2)no1)C1CC(C)(C)NC(C)(C)C1,inactive
8,COc1ccc(OC)c(NC(=O)CCN2CCN(C/C=C/c3ccccc3)CC2)c1,inactive
9,COc1ccc2c(c1)CCCC21SC(NC(C)=O)=NN1C(C)=O (stereo not drawn),inactive
10,COc1ccc(-c2cc(C(F)(F)F)n3nc(C(=O)NCCN4CCOCC4)cc3n2)cc1,inactive
11,Cc1nc2c(OCc3ccc(Cl)cc3Cl)cccn2c1N(C)Cc1cccs1,8.91 µM (active)
12,COc1ccc(-c2cn3nc4c(nc3n2)CCCC4)cc1,inactive
13,CC(C)CN(CC(C)C)S(=O)(=O)c1ccc(C(=O)Nc2sc3c(c2C(N)=O)CCN(C(C)C)C3)cc1,inactive
14,COc1cc(/C=C2/C(=O)c3cccc([N+](=O)[O-])c3C2=O)c(Br)cc1O,22.4 µM (active)
15,COc1ccc(-n2cc(C(=O)c3cc(Cl)ccc3O)cc(C#N)c2=O)cc1,inactive
16,COc1cccc(-c2ccc3c(N)c(C(=O)Nc4ccc(Cl)cc4F)sc3n2)c1,inactive
17,O=C(NCc1ccc(Cl)cc1)C1CCCN(C(=O)c2ccc(Cl)cc2)C1 (stereo not drawn),inactive
18,COc1cccc(-c2ccc3c(N)c(C(=O)c4ccc(Cl)cc4)sc3n2)c1,inactive
19,O=S(=O)(CC(CN1CCCCC1)N1CCCCC1)c1ccccc1 (stereo not drawn),31.6 µM (active)
20,CCC(C)n1c(=N)c(C#N)cc2c(=O)n3cccc(C)c3nc21 (stereo not drawn),inactive
21,O=S(=O)(Nc1cccc(-c2nc3cccnc3s2)c1)c1ccc2c(c1)OCCO2,inactive
22,CCn1c(COc2cccc(C)c2)nnc1SCC(=O)NC1CCCC1,inactive
